High-throughput results (PubChem BioAssay)
This is a sample that favours compounds with a hit; in the whole collection about 8% have one here.
KB-V1 MDR tox = KB-V1 MDR subline cytotoxicity | KB-V1 MDR cells viability, CellTiter-Glo, 72 h | Potency, µM (doses to about 46.1 µM), usual class: cytotoxic | 400,000 compounds, 3.4% hits; further: on the % scale 0 is the no-effect control and ±100 the full control effect; nearly all actives have a fitted effect of over 60% in size
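KB-V1 MDR subline cells in DMEM (phenol-red free, 10% FBS) exposed to compounds in qHTS concentration series for 72 h at 37 degrees C. Viability read by CellTiter-Glo luminescence; concentration-effect curves fitted after normalization and correction.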
HT1080NT lethal = kills 2HG-producing HT-1080-NT fibrosarcoma cells | HT-1080-NT fibrosarcoma viability, CellTiter-Glo ATP luminescence, 48 h | Potency, µM (titrated, usually from 46.1 µM), for inactives: top-dose activity, negative = less viability, most hits filed as cytotoxic | 360,000 compounds, 1.6% hits | AID 686970;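 further: NT is the 2HG producing partner of a matched IDH1 knockdown line; 0% = DMSO-treated cells and -100% = media-only wells without cells; nearly all actives have a fitted effect of over 55% in size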
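Viability by CellTiter-Glo luminescence after 48 h compound exposure at 37C of HT-1080-NT cells (750/well, RPMI, 5% FBS). % activity scaled between DMSO wells and medium-only wells, then curve-fitted and categorized by curve class.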
SW480 rereplic = DNA re-replication induction in SW480 cells; SW480 DNA re-replication, Hoechst DNA content imaging, 48 h; Potency, µM (series often up to 46.1 µM), for the others: at the top dose re-replication activation, actives largely listed as activators; 340,000 compounds, 1.8% hits; AID 624297; further: % of control where 0% means no effect; nearly all actives have a fitted effect of over 55% in size
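Treated cells incubate 48 hr (37 C, 5% CO2), are stained 40 min with Hoechst, and nuclear fluorescence is enumerated; a rise in nuclei with high DNA signal marks re-replication.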
HT1080 IDH1KD tx = toxicity to HT-1080 IDH1 knockdown cells (counter line); HT-1080 IDH1 knockdown viability, ATP luminescence, 48 h; Potency, µM (doses to about 46.1 µM), without a hit: at the top dose activity, negative = toxicity, actives largely listed as cytotoxic; 360,000 compounds, 2% hits; AID 686971;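 further: 0% = DMSO wells and -100% = cell-free medium wells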
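In this qHTS, HT-1080 cells depleted of IDH1 are exposed for 48 h at 37 °C to compound titrations. Toxicity is scored from CellTiter-Glo luminescence, with DMSO as full viability and medium alone as none.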
MCF10A rereplic = inducers of DNA re-replication in MCF 10A breast cells. AID 624296. MCF 10A DNA re-replication, Hoechst nuclear intensity, 48 h. 350,000 compounds, 2.9% hits. Potency, µM (titrated, usually from 46.1 µM), inactives show at the top dose activity, positive = re-replication, hits mostly activators; further: % of control where 0% means no effect; nearly all actives have a fitted effect of over 50% in size
KB-3-1 cytotox = KB-3-1 parental cell cytotoxicity | KB-3-1 viability, CellTiter-Glo ATP luminescence, 72 h | Potency, µM (titrated, usually from 46.1 µM), hits mostly cytotoxic | 400,000 compounds, 1.4% hits | AID 1347075; further: on the % scale 0 is the no-effect control and ±100 the full control effect; nearly all actives have a fitted effect of over 60% in size
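KB-3-1 parental drug-naive adenocarcinoma cells in DMEM/10% FBS, incubated 72 h at 37 C with pin-transferred compounds across a concentration series. Viability by CellTiter-Glo luminescence; concentration-response curves fitted after normalization.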
An asterisk follows results filed as active; i = inactive; ? = inconclusive; . = no result shown; ! = not confirmed by another sample. The call rests on the fitted dose curve; in most records, active means well fitted curve in the direction sought with a large enough effect; inconclusive means small, poorly fitted or top-dose-only effect, or another doubt; inactive means no such curve, though single readings can be large; an effect the other way counts as inactive or inconclusive. Potency means the concentration at half of the fitted maximal effect.

SMILES	KB-V1 MDR tox	HT1080NT lethal	SW480 rereplic	HT1080 IDH1KD tx	MCF10A rereplic	KB-3-1 cytotox
CCN(CC)C(C)C(=O)Nc1c2c(cc3c1CCC3)CCC2 (centres undefined)	9.2µM*	0%	1%	1%	7%	i
COc1ccc(/C=C2\NC(=O)C(C=NCc3ccccc3)=C2O)cc1	i	4%	-3%	-18%	3%	i
CN=C(C)c1c(O)c2ccccc2oc1=O	i	0%	-12%	7%	?	i
N#Cc1c(-c2ccccc2F)cc(C2CC2)nc1SCC(=O)c1cccs1	?	20%	10µM*	1%	?	i
COC(=O)c1cccnc1-n1c(=O)c2cccnc2n(Cc2ccc(Cl)cc2)c1=O	23µM*	-22%	6%	-21%	0%	?
Nc1nonc1-n1nnc(C(=O)N/N=C/c2ccc(F)cc2)c1-c1cccs1	i	?	9%	?	0%	i
CN1CCN(C2=C(NS(=O)(=O)c3cccs3)C(=O)c3ccccc3C2=O)CC1	?	?	?	?	0%	?
O=S1(=O)N[C@@H](Cc2ccccc2)COc2cc(N3CCC[C@H]3CO)ccc21	i	0%	.	-17%	.	i
CC(Cl)C(=O)Nc1c2c(nn1-c1ccccc1)CSC2 (centres undefined)	i	1%	1%	17%	1%	i
COc1ccccc1NC(=S)N(Cc1ccco1)Cc1cc2ccc(C)c(C)c2[nH]c1=O	1.8µM*	?	?	?	?	0.92µM*
O=C(CSc1nc2ccc(Nc3nc(N4CCOCC4)nc(N4CCOCC4)n3)cc2s1)Nc1ccccc1F	2.6µM*	7%	2.9µM*	4%	2.1µM*	13µM*
CN1CC[C@]23c4ccccc4N[C@H]1[C@]21CCN(C)[C@H]3Nc2ccccc21	i	16%	-20%	-2%	-28%	i
O=c1[nH]c(=O)n([C@H]2C[C@H](O)[C@@H](CO)O2)cc1F	?	0.46µM*	?	0.73µM*	-3%	?
COc1ccc2cc(-c3ccccc3)ncc2c1	i	5%	4%	15%	-34%	i
CCOC(=O)C1(Cc2cccc(OC)c2)CCN(Cc2cccc(OC)c2O)CC1	5.2µM*	?	20%	?	?	?
O=C(O)CSc1nnc(COc2ccccc2)n1-c1ccccc1	i	11%	1%	-1%	0%	i
COc1ccc(-c2cc(N)n(S(=O)(=O)c3c(F)c(F)c(F)c(F)c3F)n2)cc1OC	9.2µM*	7.1µM*	?	4µM*	?	10µM*
O=C(N1CCOCC1)N1CCN(c2nc(-c3ccccc3)cs2)CC1	21µM*	4%	-3%	5%	?	i
O=C(Nc1ccccc1)C1Cc2c(-c3cccc(F)c3)ccnc2O1 (centres undefined)	i	4%	.	-16%	.	i
C/C(=N\Nc1nc(C)cc(-c2ccccc2)n1)c1cccc(N)c1	?	-8%	1%	-1%	6%	?
O=C(Nc1cccc(Cl)c1)c1ccc(NCC2CCCO2)c([N+](=O)[O-])c1 (centres undefined)	i	-6%	-89%	0%	19%	i
OC(COc1ccc(OCc2ccccc2)cc1)CN1CCOCC1 (centres undefined)	i	-5%	?	1%	9.2µM*	i
Cc1cccc(C2=NN(c3ccccc3)[C@@H](C(=O)N3CCOC3=O)[C@@H]2c2ccc([N+](=O)[O-])cc2)c1	i	-16%	17%	-13%	-8%	i
CCOC(=O)CNC(=O)COc1coc(CN2CCN(c3ccccc3)CC2)cc1=O	?	6%	-26%	2%	-3%	i
Cc1ccccc1Nc1c(-c2ccc(N3CCOCC3)cc2)nc2ncccn12	?	8%	-2%	5%	2%	?
NS(=O)(=O)c1ccc(CCN2C(=O)/C(=C\c3ccc(Cl)cc3)SC2=S)cc1	18µM*	2%	?	5%	10µM*	?
Cc1cc(-c2cc(NC=O)c3ncc(-c4cccc(C(=O)NCCN(C)C)c4)n3c2)cc(C)c1O	i	26µM*	.	26µM*	.	i
